Data: PubChem BioAssay AID624309 (Sanford-Burnham Center for Chemical Genomics, 2012)
About 260 (13%) of roughly 2,000 compounds were called active. Only a sample is shown. A number with no mark means an inactive call. No stated cut-off is given here; in the data, active means inhibition mostly above about 42% (no sharp cut-off); inactive means mostly below about 42%.

These compounds were tested on Nicotinate mononucleotide adenylyltransferase NadD (Staphylococcus aureus N315) (assay: inhibitors of S. aureus NadD, confirmation, biochemical, colorimetric, single concentration (AID 624309)). Details: purified S. aureus NadD, colorimetric enzyme assay; at 20 µM; stronger effect = higher value.
In the case of NC(CSC(c1ccccc1)(c1ccccc1)c1ccc(-c2ccccc2)cc1)C(=O)O (configuration not stated), the inhibition is reported as 54.7% (active). COc1ccc(-c2nc3cnccn3c2NC2CCCCC2)cc1-c1cccc(Cl)c1 was tested, and the inhibition was 18.8%. O=C(COC(=O)c1cc(=O)[nH]c2ccccc12)Nc1nc(-c2cccc(Br)c2)cs1 gave an inhibition of 5.44%. With COc1ccc(C(=O)Nc2cccc(/C=C(/CCC(=O)O)c3nc4ccccc4s3)c2)cc1 the inhibition was 35.7%. In the case of CCc1ccc(-n2c(=S)sc3c(=O)n(-c4ccccc4OC)c(=S)[nH]c32)cc1, the inhibition is reported as 5.54%. With Cn1cncc1C#Cc1c(-c2ccsc2)sc2ccccc12 the inhibition was 9.54%. Cc1ccc(-c2nc(-c3cccnc3)sc2CC(=O)Nc2ccc(C)c(Cl)c2)cc1 gave an inhibition of -1.82%. CCCn1c(C(C)Nc2nc(-c3ccc(C)cc3)cs2)nc2cc(Cl)c(N3CCCCC3)cc21 (configuration not stated) was tested, and the inhibition was 0.81%. With Cc1ccc(/C=C/C(=O)Nc2ccc([N+](=O)[O-])c(NC(=O)/C=C/c3ccc(C)o3)c2)o1 the inhibition was 60.6% (active). With Cc1cc(C)c2nc(-c3cccnc3)cc(C(=O)Nc3ccc(S(=O)(=O)Nc4onc(C)c4C)cc3)c2c1 the inhibition was 64% (active). In the case of O=C(CSc1nc2ccccc2c(=O)[nH]1)Nc1nc(-c2ccc(Br)cc2)cs1, the inhibition is reported as 6.59%. CCOc1ccc2nc(N3CCCN(C(=O)Nc4ccccc4C)CC3)c(C#N)cc2c1 was tested, and the inhibition was -3.08%. O=C(CSc1nnc(-c2cccnc2)n1Cc1ccco1)c1ccc(Cl)c(Cl)c1 was tested, and the inhibition was 32.6%. Work on Cc1oc2c(C)c3oc(=O)c(CC(=O)N[C@@H](CC(C)C)C(=O)N[C@@H](Cc4ccccc4)C(=O)O)c(C)c3cc2c1C yielded an inhibition of 43.8%. CCN(CC)C(=O)c1sc2nc(-c3ccccc3)ccc2c1N was tested, and the inhibition was -11.1%. c1ccc(-c2nccc(-c3ccc(-n4cnc5ccccc54)cc3)n2)nc1 gave an inhibition of 16.5%. CCn1cc(C(=O)NCCCN2CCCCCC2)c(=O)c2cc(S(=O)(=O)N3CCc4ccccc4C3)ccc21 was tested, and the inhibition was -16.2%. O=C(CSc1nc(Nc2ccccc2)nc(N2CCOCC2)n1)Nc1cc(Cl)ccc1O showed an inhibition of 43.2%. COc1ccc(C2=NN(C(=O)CSc3nc(=O)n4ccc(C)cc4n3)C(c3ccc(C)cc3)C2)cc1 (configuration not stated) showed an inhibition of 18.2%. NNc1cccc(C=Cc2ccccc2)cc1=O was tested, and the inhibition was 39.5%. Work on Cc1ccc(Cn2c(C)nc3c(c2=O)c2nc4ccccc4nc2n3Cc2ccco2)cc1 yielded an inhibition of 11.8%. COc1cccc(-c2nn(-c3ccccc3)cc2/C=C(\C#N)C(=O)NCCCn2ccnc2)c1 showed an inhibition of 2.7%. CCOc1ccc(NC(=O)c2ccc(NC(=O)COC(=O)c3ccc(NC(=O)CC#N)cc3)cc2)cc1 was tested, and the inhibition was 15.8%. With COc1ccc(Cl)cc1C(=O)NNC(=S)NC(=O)/C=C/c1ccco1 the inhibition was -2.56%. In the case of Cc1ccc2nc(/C(C#N)=C\c3ccc(OC(=O)c4cccs4)cc3)[nH]c2c1, the inhibition is reported as 21%. Compound COc1ccc(C(=O)/C=C/c2ccc(-c3ccccc3)cc2)cc1CSCC(=O)O has an inhibition of 46.5%. O=C(N/N=C/c1ccc(Cl)cc1)c1nc2ccc([N+](=O)[O-])cc2c(=O)[nH]1 gave an inhibition of 9.54%. Compound Cc1ccc(C(=O)Oc2coc(CSc3nnc(NC(=O)c4cccs4)s3)cc2=O)cc1C has an inhibition of 13.8%. CC(C)Oc1ccc(/C=C(\NC(=O)/C=C/c2ccco2)C(=O)NCCc2nc3ccccc3[nH]2)cc1 gave an inhibition of 37.9%. For O=C(O)c1ccc(COCC(F)(F)F)cc1, the inhibition was 10.3%. Cc1cccc(NC(=O)c2sc3nc4c(c(-c5ccco5)c3c2N)CCC4)c1 was tested, and the inhibition was 21.1%. With CC1(OC(=O)C2CCCC2)C(=O)C=C2C=C(c3ccc(C#N)cc3)OC=C2C1=O (configuration not stated) the inhibition was 73.5% (active). Cc1cc(O)c(C(=O)/C=C/c2c(F)c(F)c(F)c(F)c2F)c(=O)o1 was tested, and the inhibition was 12.9%. For CS(=O)(=O)c1sc2nc(-c3ccccc3)cc(-c3ccccc3)c2c1N, the inhibition was 1.76%. Compound COc1ccc(-c2nn(-c3ccccc3)cc2/C=N/Nc2ccccn2)cc1OC has an inhibition of 5.86%. In the case of CCC(c1nnnn1Cc1ccco1)N(Cc1cc2cc(OC)ccc2[nH]c1=O)C1CCCCC1 (configuration not stated), the inhibition is reported as 14.9%. Work on CC(C)c1ccc2c(c1)c(SC(C)(C)C)c(CC(C)(C)C(=O)O)n2Cc1ccc(Cl)cc1 yielded an inhibition of 28.1%. With O=C(Cc1csc(Nc2nc(=S)[nH]c3ccccc23)n1)NCCCN1CCN(c2cccc(Cl)c2)CC1 the inhibition was 33.7%. With O=C(NCC(=O)N1CCN(c2ccccc2O)CC1)c1ccc2ccccc2c1 the inhibition was 34.8%. In the case of CCOc1ccc(-c2n[nH]c(=S)n2/N=C/c2cc3c(cc2[N+](=O)[O-])OCO3)cc1, the inhibition is reported as 4.81%. COc1ccc(NS(=O)(=O)c2ccc(NC(=S)NC(=O)/C=C/c3ccc(C)cc3)cc2)nn1 was tested, and the inhibition was 58.1% (active). With O=C(COC(=O)c1ccc(Oc2ccccc2)cc1)Nc1nnc(-c2ccccc2)o1 the inhibition was 72.6% (active). For Cc1ccc(Cc2cnc(NC(=O)/C(C#N)=C/c3ccc(-c4cccc([N+](=O)[O-])c4)o3)s2)cc1, the inhibition was 5.75%. Compound Cc1ccc(N2C(=O)C3N=NN(CC(=O)N4N=C(c5cccc6ccccc56)CC4c4ccccc4)C3C2=O)cc1 (configuration not stated) has an inhibition of 33.1%. Cc1cc(C)c(S(=O)(=O)NN=C2c3ccccc3[C@H]3Cc4csc[n+]4[C@@H]23)c(C)c1 was tested, and the inhibition was 30.1%. Work on O=C1Nc2cc(C(=O)N3CCN(c4ccc(F)cc4)CC3)ccc2NC1CSCc1cccc(F)c1 (configuration not stated) yielded an inhibition of 41.8%. In the case of O=C(COc1ccc(/C=N/NC(=O)c2ccc(O)cc2)cc1)Nc1ccc([N+](=O)[O-])cc1, the inhibition is reported as 15.9%. For CCOC(=O)c1ccccc1N1C(=O)C2Sc3[nH]c(=O)sc3C(/C=C/c3ccccc3)C2C1=O (configuration not stated), the inhibition was 57.6% (active). Work on Cc1ccc(-c2cc(C(=O)N/N=C/C=C/c3ccco3)c3ccccc3n2)cc1C yielded an inhibition of 4.81%. CC(=O)Nc1ccc(C(=O)Nc2nc(-c3cc(C)n(Cc4ccccc4)c3C)cs2)cc1 was tested, and the inhibition was 14.3%. Work on NC(c1csc(NC(=O)Nc2ccccc2Oc2ccccc2)n1)c1ccccc1Cl (configuration not stated) yielded an inhibition of 25.9%. COc1ccc(NC(=O)/C(C#N)=C\c2cc(OC)c(OCc3ccc(C(=O)O)cc3)cc2Br)cc1 showed an inhibition of 11%. With CC(C)CC1C(=O)N(Cc2cn(Cc3ccco3)nn2)CCS(=O)(=O)N1Cc1ccc(-c2ccc(Cl)c(Cl)c2)cc1 (configuration not stated) the inhibition was 35%. With N#CC1=C(SCc2ccc(C#N)cc2)N=C(N)C(c2nc(-c3ccccc3)cs2)C12CCCCC2 (configuration not stated) the inhibition was 24.2%. In the case of C#Cc1cc(N2CCN(C(=O)c3ccoc3)CC2)n2nc(-c3cccc(Cl)c3)cc2n1, the inhibition is reported as 25.9%. With Cc1ccc(Cn2c(=N)c(S(=O)(=O)c3ccc(C)cc3)cc3c(=O)n4ccccc4nc32)cc1 the inhibition was 20.4%. In the case of Cc1noc(/C=C/c2ccco2)c1S(=O)(=O)N1CCC(C(=O)N2CCc3ccccc32)CC1, the inhibition is reported as 4.7%. For Cc1nn(-c2ccccc2)c(C)c1/C=N/NC(=O)CSc1nc2ccccc2c(=O)n1-c1ccccc1, the inhibition was 8.17%. With NS(=O)(=O)c1ccc(NC(=O)COC(=O)c2c3c(nc4ccccc24)/C(=C\c2ccc4c(c2)OCO4)CCC3)cc1 the inhibition was 74.4% (active). Work on Nc1[nH]c(=S)nc2nc(-c3ccccc3)c(-c3ccccc3)nc12 yielded an inhibition of 38.5%. O=C(Nc1ccc(NC(=O)c2cccs2)cc1)c1ccc2ccccc2c1 gave an inhibition of -0.66%. CCOC(=O)C1=C(C)Nc2sc(C(=O)c3ccc(Br)cc3)c(N)c2C1c1ccc(C(=O)OC)cc1 (configuration not stated) showed an inhibition of 8.7%. NC(=O)c1ccc(NC(=O)COC(=O)c2c3c(nc4ccccc24)/C(=C\c2ccc4c(c2)OCO4)CCC3)cc1 was tested, and the inhibition was 45.2%. In the case of COCCCn1c(=O)/c(=C/c2ccccc2OC(C)C)s/c1=C(\C#N)C(=O)Nc1ccc(C(=O)O)cc1, the inhibition is reported as 12.9%. COc1cccc2sc(NNC(=O)c3nc4ccccc4s3)nc12 was tested, and the inhibition was 43.7%. CCCCCCc1cc2cc(-c3nnc(-c4ccccc4)o3)c(=O)oc2cc1O was tested, and the inhibition was -1.61%. Work on CC(=O)Nc1ccc(Nc2cc(C)nc(Nc3ccc(NC(C)=O)cc3)n2)cc1 yielded an inhibition of 9.22%. For COc1ccc(Br)cc1/C=N/Nc1ccc(S(=O)(=O)Nc2ccccc2C(=O)O)cc1[N+](=O)[O-], the inhibition was 73.9% (active). For O=C(Nc1ccc(S(=O)(=O)Nc2nccs2)cc1)c1cc(-c2ccncc2)nc2ccccc12, the inhibition was 44.5% (active). S=c1[nH]nc(Nc2ccccc2)s1 showed an inhibition of 45.2%. With CC(C)(C)C(=O)Nc1ccc(C(=O)N/N=C/c2ccccc2OC(=O)c2ccc(Cl)cc2Cl)cc1 the inhibition was 0.49%. In the case of Nc1ccc2nc3c(=O)[nH]c(=S)[nH]c3nc2c1, the inhibition is reported as 72.4% (active). CCCn1c(C)cc(-c2csc(NC(=O)CCc3nc4ccccc4c(=O)[nH]3)n2)c1C was tested, and the inhibition was 25.1%. Cc1ccc(-n2c(SCC(=O)N/N=C/C=C/c3ccccc3[N+](=O)[O-])nc3ccccc3c2=O)cc1 gave an inhibition of 3.65%. Work on N#CCC(=O)Nc1ccc(C(=O)OCC(=O)Nc2sc3c(c2C#N)CCCC3)cc1 yielded an inhibition of 24.8%. Compound COc1ccccc1/C=C/C=N/n1c(-c2ccc(Cl)cc2Cl)n[nH]c1=S has an inhibition of 17.4%. In the case of CCC(NC(=O)c1cc(COc2ccc(F)c(F)c2)on1)c1ccncc1 (configuration not stated), the inhibition is reported as 2.18%.
